# Reference: PubChem BioAssay AID1159580 (chemical genetic matrix, 2015)
# In all, about 5,500 compounds went through this assay and about 2,000 (36%) were called active. Roughly 18% stayed inconclusive and do not appear here. This is one part of the list. A number with no mark means an inactive call. Cut-off read from the data, not from the text of the source: active = normalized growth mostly below about 0.91 (no sharp cut-off); inconclusive = no clear call, values can overlap the other calls; inactive = mostly above about 0.92.
# Experiment: chemical genetic growth profiling, strain panel (AID 1159580);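 note: tested at 20 µM; growth read once vehicle control cultures reached saturation at 30 °C; 1 = growth at the plate median or of vehicle wells; lower values mean less growth of the strain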
# Settings: growth OD
smiles,measurement,setting,value
CC[C@@]1(O)C(=O)OCc2c1cc1n(c2=O)Cc2cc3ccccc3nc2-1,normalized growth,"S. cerevisiae deletion strains, locus YJR066W, strain TOR1, hits give low values",0.665 (active)
same,normalized growth,"S. cerevisiae deletion strains, locus YJR075W, strain HOC1, hits give low values",0.88
same,normalized growth,"S. cerevisiae deletion strains, locus YKL009W, strain mrt4, hits give low values",0.936
same,normalized growth,"S. cerevisiae deletion strains, locus YKL068W, hits give low values",0.951
same,normalized growth,"S. cerevisiae deletion strains, locus YKL085W, strain MDH1 (second series), hits give low values",0.796 (active)
same,normalized growth,"S. cerevisiae deletion strains, locus YKL085W, strain MDH1, hits give low values",0.796 (active)
same,normalized growth,"S. cerevisiae deletion strains, locus YKL160W, strain elf1, hits give low values",0.965
same,normalized growth,"S. cerevisiae deletion strains, locus YKL190W, strain CNB1, hits give low values",0.948
same,normalized growth,"S. cerevisiae deletion strains, locus YKR001C, strain vps1, hits give low values",0.549 (active)
same,normalized growth,"S. cerevisiae deletion strains, locus YKR026C, strain gcn3, hits give low values",0.919 (active)
same,normalized growth,"S. cerevisiae deletion strains, locus YKR091W, strain srl3, hits give low values",0.914 (active)
same,normalized growth,"S. cerevisiae deletion strains, locus YLL001W, strain dnm1, hits give low values",0.831 (active)
same,normalized growth,"S. cerevisiae deletion strains, locus YLL026W, hits give low values",0.727 (active)
same,normalized growth,"S. cerevisiae deletion strains, locus YLL041C, strain sdh2, hits give low values",0.924 (active)
same,normalized growth,"S. cerevisiae deletion strains, locus YLR027C, strain aat2, hits give low values",0.653 (active)
same,normalized growth,"S. cerevisiae deletion strains, locus YLR039C, strain RIC1, hits give low values",0.692
same,normalized growth,"S. cerevisiae deletion strains, locus YLR058C, strain SHM2, hits give low values",0.881 (active)
same,normalized growth,"S. cerevisiae deletion strains, locus YLR102C, strain apc9, hits give low values",0.913 (active)
same,normalized growth,"S. cerevisiae deletion strains, locus YLR113W, strain HOG1, hits give low values",0.711 (active)
same,normalized growth,"S. cerevisiae deletion strains, locus YLR221C, strain rsa3, hits give low values",0.693 (active)
same,normalized growth,"S. cerevisiae deletion strains, locus YLR258W, strain gsy2, hits give low values",0.78 (active)
same,normalized growth,"S. cerevisiae deletion strains, locus YLR262C, strain YPT6 (second series), hits give low values",0.484 (active)
same,normalized growth,"S. cerevisiae deletion strains, locus YLR262C, strain YPT6, hits give low values",0.662
same,normalized growth,"S. cerevisiae deletion strains, locus YLR268W, strain sec22, hits give low values",0.63 (active)
same,normalized growth,"S. cerevisiae deletion strains, locus YLR320W, strain mms22, hits give low values",0.108 (active)
same,normalized growth,"S. cerevisiae deletion strains, locus YLR330W, strain CHS5, hits give low values",0.893 (active)
same,normalized growth,"S. cerevisiae deletion strains, locus YLR342W, strain FKS1 (second series), hits give low values",0.732 (active)
same,normalized growth,"S. cerevisiae deletion strains, locus YLR342W, strain FKS1, hits give low values",0.647 (active)
same,normalized growth,"S. cerevisiae deletion strains, locus YLR357W, strain rsc2, hits give low values",1
same,normalized growth,"S. cerevisiae deletion strains, locus YLR370C, strain arc18, hits give low values",0.832 (active)
same,normalized growth,"S. cerevisiae deletion strains, locus YLR371W, strain rom2, hits give low values",0.929
same,normalized growth,"S. cerevisiae deletion strains, locus YLR384C, strain iki3, hits give low values",0.96
same,normalized growth,"S. cerevisiae deletion strains, locus YLR418C, strain cdc73, hits give low values",0.857
same,normalized growth,"S. cerevisiae deletion strains, locus YML016C, strain PPZ1, hits give low values",0.998
same,normalized growth,"S. cerevisiae deletion strains, locus YML032C, strain rad52, hits give low values",0.0917 (active)
same,normalized growth,"S. cerevisiae deletion strains, locus YML120C, strain ndi1, hits give low values",0.868 (active)
same,normalized growth,"S. cerevisiae deletion strains, locus YML124C, strain tub3, hits give low values",0.903 (active)
same,normalized growth,"S. cerevisiae deletion strains, locus YMR058W, strain fet3, hits give low values",0.705 (active)
same,normalized growth,"S. cerevisiae deletion strains, locus YMR078C, strain ctf18, hits give low values",0.111 (active)
same,normalized growth,"S. cerevisiae deletion strains, locus YMR125W, strain sto1, hits give low values",0.856 (active)
same,normalized growth,"S. cerevisiae deletion strains, locus YMR129W, hits give low values",0.893 (active)
same,normalized growth,"S. cerevisiae deletion strains, locus YMR205C, strain PFK2, hits give low values",0.798 (active)
same,normalized growth,"S. cerevisiae deletion strains, locus YMR223W, strain ubp8, hits give low values",0.671 (active)
same,normalized growth,"S. cerevisiae deletion strains, locus YMR231W, strain pep5, hits give low values",0.268 (active)
same,normalized growth,"S. cerevisiae deletion strains, locus YMR263W, strain SAP30, hits give low values",0.847 (active)
same,normalized growth,"S. cerevisiae deletion strains, locus YMR307W, strain GAS1, hits give low values",0.461 (active)
same,normalized growth,"S. cerevisiae deletion strains, locus YNL067W, strain RPL9B, hits give low values",0.781 (active)
same,normalized growth,"S. cerevisiae deletion strains, locus YNL071W, strain lat1, hits give low values",0.744 (active)
same,normalized growth,"S. cerevisiae deletion strains, locus YNL128W, strain TEP1, hits give low values",0.937
same,normalized growth,"S. cerevisiae deletion strains, locus YNL153C, strain GIM3, hits give low values",0.892
same,normalized growth,"S. cerevisiae deletion strains, locus YNL183C, strain NPR1, hits give low values",0.643 (active)
same,normalized growth,"S. cerevisiae deletion strains, locus YNL209W, strain ssb2, hits give low values",0.87 (active)
same,normalized growth,"S. cerevisiae deletion strains, locus YNL233W, strain BNI4, hits give low values",0.804 (active)
same,normalized growth,"S. cerevisiae deletion strains, locus YNL248C, strain rpa49, hits give low values",0.679 (active)
same,normalized growth,"S. cerevisiae deletion strains, locus YNL250W, strain rad50, hits give low values",0.152 (active)
same,normalized growth,"S. cerevisiae deletion strains, locus YNL271C, strain bni1, hits give low values",0.814 (active)
same,normalized growth,"S. cerevisiae deletion strains, locus YNL298W, strain CLA4, hits give low values",0.74 (active)
same,normalized growth,"S. cerevisiae deletion strains, locus YNL307C, strain MCK1, hits give low values",0.505 (active)
same,normalized growth,"S. cerevisiae deletion strains, locus YNL322C, strain KRE1 (second series), hits give low values",0.465 (active)
same,normalized growth,"S. cerevisiae deletion strains, locus YNR049C, strain mso1, hits give low values",0.947
same,normalized growth,"S. cerevisiae deletion strains, locus YNR052C, strain pop2, hits give low values",0.207 (active)
same,normalized growth,"S. cerevisiae deletion strains, locus YOL006C, strain TOP1, hits give low values",0.971
same,normalized growth,"S. cerevisiae deletion strains, locus YOL012C, strain htz1",0.487
same,normalized growth,"S. cerevisiae deletion strains, locus YOL147C, strain pex11, hits give low values",0.807 (active)
same,normalized growth,"S. cerevisiae deletion strains, locus YOR001W, strain rrp6, hits give low values",0.847 (active)
same,normalized growth,"S. cerevisiae deletion strains, locus YOR061W, strain CKA2, hits give low values",0.912
same,normalized growth,"S. cerevisiae deletion strains, locus YOR069W, strain VPS5, hits give low values",0.883 (active)
same,normalized growth,"S. cerevisiae deletion strains, locus YOR070C, strain gyp1, hits give low values",0.739 (active)
same,normalized growth,"S. cerevisiae deletion strains, locus YOR080W, strain dia2, hits give low values",0.543 (active)
same,normalized growth,"S. cerevisiae deletion strains, locus YOR083W, strain WHI5, hits give low values",0.814 (active)
same,normalized growth,"S. cerevisiae deletion strains, locus YOR106W, strain vam3, hits give low values",0.366 (active)
same,normalized growth,"S. cerevisiae deletion strains, locus YOR136W, strain idh2, hits give low values",0.915 (active)
same,normalized growth,"S. cerevisiae deletion strains, locus YOR144C, strain elg1, hits give low values",0.542 (active)
same,normalized growth,"S. cerevisiae deletion strains, locus YOR184W, strain ser1, hits give low values",0.67 (active)
same,normalized growth,"S. cerevisiae deletion strains, locus YOR231W, strain MKK1, hits give low values",0.78 (active)
same,normalized growth,"S. cerevisiae deletion strains, locus YOR265W, strain rbl2, hits give low values",0.796 (active)
same,normalized growth,"S. cerevisiae deletion strains, locus YOR270C, strain vph1, hits give low values",0.576 (active)
same,normalized growth,"S. cerevisiae deletion strains, locus YOR290C, strain snf2, hits give low values",0.746 (active)
same,normalized growth,"S. cerevisiae deletion strains, locus YOR316C, strain cot1, hits give low values",0.942
same,normalized growth,"S. cerevisiae deletion strains, locus YPL051W, strain arl3, hits give low values",0.828 (active)
same,normalized growth,"S. cerevisiae deletion strains, locus YPL078C, strain atp4, hits give low values",0.868 (active)
same,normalized growth,"S. cerevisiae deletion strains, locus YPL106C, strain sse1, hits give low values",0.879
same,normalized growth,"S. cerevisiae deletion strains, locus YPL240C, strain hsp82, hits give low values",0.857 (active)
same,normalized growth,"S. cerevisiae deletion strains, locus YPL256C, strain CLN2, hits give low values",0.784 (active)
same,normalized growth,"S. cerevisiae deletion strains, locus YPR119W, strain clb2, hits give low values",0.893 (active)
same,normalized growth,"S. cerevisiae deletion strains, locus YPR141C, strain kar3, hits give low values",0.836 (active)
same,normalized growth,"S. cerevisiae deletion strains, locus YPR163C, strain tif3, hits give low values",0.276 (active)
same,normalized growth,"S. cerevisiae deletion strains, locus YPR167C, strain met16, hits give low values",0.795 (active)
same,normalized growth,"S. cerevisiae deletion strains, strain wtn01, hits give low values",0.739 (active)
same,normalized growth,"S. cerevisiae strains, strain wild type, hits give low values",0.892 (active)
